For this experiment, the target named is GABARAPL2, P60520. As to the kind of experiment: median log2 fold change of GCK-ALFA target abundance (FLAG IP / Myc IP barcode read proportion) (log2 ratio); each designed protein is fused to an ALFA-tag nanobody in HEK293 cells to bring the named protein to FLAG-tagged glucokinase (GCK); Myc marks an untargeted standard; higher = target protein stabilised (more abundant). The conditions noted are these: target protein: 3xFLAG-MCP-GCK-ALFA reporter; HEK293 landing pad (RPLP). The method in brief: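 Binders fused to an ALFA nanobody were recombined as a library into HEK293 landing-pad cells, which were induced with 2 μg mL^−1 doxycycline and then transfected to express a FLAG-tagged target and a Myc-tagged standard. After 48 h, circular RNA barcodes recovered by anti-FLAG and anti-Myc immunoprecipitation of lysates were reverse transcribed, amplified and sequenced. Each binder's target abundance is the median log2 ratio of FLAG to Myc barcode read proportions, from barcodes present at ≥10^−7 in both replicates, binders carrying ≥3 barcodes per replicate, a 10^−6 pseudocount and pooled replicates.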
Chain of GABARAPL2, P60520 (P60520 whole entry, the tested form may be a part): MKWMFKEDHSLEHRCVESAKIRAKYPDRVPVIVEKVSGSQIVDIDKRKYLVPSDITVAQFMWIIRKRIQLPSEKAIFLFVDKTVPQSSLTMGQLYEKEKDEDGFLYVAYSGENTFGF

B1: GBRAPL2_53_7363 (protein)
chain: MYEVEVEHPDKEKLLRAAEKIAEIAEKHGLKITVTFVKEDATVEVHTADAKEALKIAKENIEKGDVILTVRLPDSLEEVREELIDAAAEEGAVVSVTELP
In the case of B1, the “median log2 fold change” value was 0.174.

B2: GBRAPL2_54_7388 (protein)
chain: MKKIRITVDFIAEGNDEELAKVEKVLLEELEKFKKELKEKFNAKTEISVERENGVLTITVDVITEEKDVDEVIDLADEVAKEVEKKTGVKVSVVIGIEEL
As to B2, the “median log2 fold change” value is -0.363.

B3: GBRAPL2_54_7387 (protein)
chain: MKIIEIEIDYIAEGDDETLDKVEKVALEEIEKLKKELKEKYGAETEIEVEREDGVLSVTVTVITKEENVDEVIDLAEETAKEISEKTGIKVSVVIGLKEL
For B3, the “median log2 fold change” value is -0.429.

B4: GBRAPL2_53_7367 (protein)
chain: MTLVEVEHPDKEKLLKAAEKIAEIAKKLGVNITVIFVKSDGSVERFTANAEEALKIAREKIKEGDVIIEVELEDSQEEALEEIIDAAAEAGAVVSVEKLP
With B4, the “median log2 fold change” value is 0.299.

B5: GBRAPL2_54_7368 (protein)
chain: MIEVEITVVMKRENFLKHKELIKKILLEKVEELKKEHPDLIEKILEIEEEEYPDVGLLSIKILAKPEAEDLIRDLAEEIQKELEKKTGEKVHVVVAFGEL
Take B5: the “median log2 fold change” value was -0.39.

B6: GBRAPL2_53_7361 (protein)
chain: MIEIDIAHPDPAVVKKAAEKIFDVAEENGVEVEVEVTTEDGTVTRLTGSIEEIREKVTAMAAKQPVLITIYLPDEAEETAEEIEDIALEEGATVSREVLP
For B6, the “median log2 fold change” value worked out at 0.219.

B7: GBRAPL2_54_7378 (protein)
chain: MKIVEVEVDYIAQGNDEELEKVEKVAKEELAKLTEELAKKYGAKTTTSVEREDGVLSVTLTVIVKESDLDAVIDLALETAKRIEEKTGVKVSVVIGTKEL
B7: the “median log2 fold change” value is -0.111.

B8: GBRAPL2_53_7357 (protein)
chain: MLRLSIAHPDPAVVAEALRRIFEILREAGVEAEVVVTLEDGTVVRLTGDLDEIEARVTELAAKQPVLVDIYMPDSAEETVEEMEDAALDAGATVSVERVP
On to B8, for which the “median log2 fold change” value came out at 0.126.

B9: GBRAPL2_54_7369 (protein)
chain: MKIVEVTFVAEREFFLANRERIRAAALATYAELRKRLPDKVGELLSEEYSETPDYGSLSLDIEVDESALDEVIDAFEATRDALSAELGHPVHVVIGIGDK
B9: the “median log2 fold change” value was -0.231.

B10: GBRAPL2_54_7374 (protein)
chain: MKKVEITIDYVVEGNEEELEKVEKVLKKELEELKKKLESEFNAKTKISVERENGVLTIEVDVITDEKDVDKVIDLALETAKKVSEKTGVKVSVVIGIKEL
Take B10: the “median log2 fold change” value was -0.179.

B11: GBRAPL2_54_7375 (protein)
chain: MKKVEIEIDYIVEGNEEELKKVREVLKKELEKMKKELEEKFNATVEVSEEYENGVLTVTVKVIVDEEHVDEVIDLALETAERVSKETGVKVNVVIGIKEL
Consider B11, for which the “median log2 fold change” value is -0.389.

B12: GBRAPL2_54_7381 (protein)
chain: AKKVEIVADFIVEGTPEELAKVEKVATELSKKLAEELAAKYGATSTLSFEREDGVLLLTVTIVTDESAVDDVLDRLEELRDEIEKRTGVKVNLVIGIKEL
Turning to B12, the “median log2 fold change” value was -0.18.

B13: GBRAPL2_54_7380 (protein)
chain: MKKVLITGEFIVEGDEESLEKVKKVAEEKSKELSEELKKKYGAESTISFEEEDGVLYITIDIITDEEAVDDVIDKLEELKKEIEKETGLKVSLVIGIEYL
For the molecule B13, the “median log2 fold change” value was found to be 0.0537.

B14: GBRAPL2_54_7385 (protein)
chain: MTKVLVEIDFLVEGDEEELAEVEKVLLEEIEKMKKELKEKYGAEVTVEVEREDGRLLVTVTVLTPKEAVDDVIDLAEKMRDEVEAKTGVKVHVVIGIEEL
In the case of B14, the “median log2 fold change” value came to 0.154.

B15: GBRAPL2_54_7372 (protein)
chain: MTIVEIEATFIAEGSDEELERIEEVALRELKKLAERLKKEFGAESEISSEREDGVLSVTVKITTEKENVDEVLDLLEETRERISRETGRPVSLVIGIKEL
Take B15: the “median log2 fold change” value amounted to 0.186.

B16: GBRAPL2_54_7370 (protein)
chain: ETIIEIEATFIAEGSEEELEEVEKVALEKLAELSEKLKKEFGAESEISSERENGVLSVTVKITTKKEDLDKVLDLLEETRDEISKETGKKVSLVIGIKEL
Take B16: the “median log2 fold change” value was -0.0409.

B17: GBRAPL2_54_7389 (protein)
chain: MKMIEIVIDYIAEGDDEELDKVEEVLLELLEEFKKELKEKYGATVEVSVEREDGVLTVTVTVIVKEEDVDDVIDLADKVAKEVEAKTGVKVSLVIGIKEL
B17: the “median log2 fold change” value is -0.265.

B18: GBRAPL2_53_7358 (protein)
chain: MLVVEIAHPDPAVVKEAAKKILAVIKEDGVEAKVTVTTENGEVKVLTGDIDKIEAEVTALAAKQPVLISIELPDSAEETVEKMEDIALEAGATVSVYREP
Regarding B18, the “median log2 fold change” value was 0.217.

B19: GBRAPL2_53_7360 (protein)
chain: MIVIDIAHPDKEVVKKAAEKIFDIVKEAGVEVEVTVTTEDGKVEKLTGSVDDIKAKVTELAAKQPVLIEITLPDSAKETAEKIVDVALEEGATVSVEELE
Consider B19, for which the “median log2 fold change” value was determined as 0.111.

B20: GBRAPL2_54_7373 (protein)
chain: MTKVLIEATFIAEGTPEELAEVRKVALEELEKLKKELKEKFGAESKISSEEEDGVLSVTVEITTEKENLDEVLDLLEETRERIAERTGRPVSLVIGIKEL
As for B20, the “median log2 fold change” value worked out at 0.0324.

B21: GBRAPL2_54_7386 (protein)
chain: MKKVNITIDFVAEGDPETLAKVEEVAEKEIEKMEEELKEKYGAETERSVEREDGVLTVTVDVTVPEEAVDDVIDLALETAERISKETGVKVSVVIGAEEL
For B21, the “median log2 fold change” value is -0.458.

B22: GBRAPL2_53_7359 (protein)
chain: MIEIDIAHPDKAVVKEAADKIFDVVEENGVEVEVTVTDENGTVTKLTGSVEEIREKVTAMAAKQPVLITIKLPDSAKETAEKIEDIALEKGATVSREELE
For B22, the “median log2 fold change” value was 0.276.

B23: GBRAPL2_53_7364 (protein)
chain: MYLVEVEHPDKEKLLKAAEEIAKIAKKHNLKITVIFVKEDGTVERYTANAEEALKIAKEWIEKGDVILEVKLPDSLEEVKEEIIDAAAKNGAVVSVEELE
For the molecule B23, the “median log2 fold change” value was found to be 0.221.

B24: GBRAPL2_54_7377 (protein)
chain: MKKVEITIDYIVEGDEEELKRVREVLEKELEKMEKELKEKFNAKTEVSVEVEDGVLTVTVDVIVDEKDVDKVIDLALKTAEEVSKKTGVKVNVVIGIKEL
As for B24, the “median log2 fold change” value is -0.193.

B25: GBRAPL2_54_7382 (protein)
chain: AKKVRITIEFIVEGNEEELEKVKKVAKELSEELAKELKEKYGATSSISFEEENGVLTITIDVITDESAVDDVIDRALELKEEIEKKTGLKVSVVIGIEYL
For B25, the “median log2 fold change” value came out at 0.121.

B26: GBRAPL2_54_7376 (protein)
chain: MKKVEIEIDYIVEGDPAELARVEAVLKKELAEMEKTLKSKFNAKTTVSSEVEDGVLTTTVTVITDESHVDEVIDLALETAERVSAETGVKVSVVIGIKEL
On to B26, for which the “median log2 fold change” value was -0.212.

B27: GBRAPL2_54_7383 (protein)
chain: AKKIEIEIDYIVEGDKESLEKVKKVFTELSKKMAEELKEKYGAETKIEFEEENGVLTGTITVITDESHVDEVIDRALELKKEIEKKTGLKVNVVIGIKEL
As to B27, the “median log2 fold change” value is -0.128.

B28: GBRAPL2_54_7379 (protein)
chain: MKIVEVEITYLATGNEEELKKVEEVAKKKVEEFKKELEEKYGAKTTTSVEIEDGVLSYTVTVITKEENLDEVIDKALEMAKEIEKETGVKVSVVIGTKEL
For B28, the “median log2 fold change” value was -0.192.

B29: GBRAPL2_53_7365 (protein)
chain: MTLVEVEHVDPEKMRAAAKKIAEVAKKHGLKIKVVFVDDEANVTEVTANAEEALKIAEEWIEKGHVILEVELPDDLEEVKEEIIDIAAEEGAVVSVEELE
Take B29: the “median log2 fold change” value was determined as 0.0119.

B30: GBRAPL2_53_7362 (protein)
chain: MWLVEVEHPDKEKLLKAAKEIFKIAKENGLKVTVKFVKEDGTVEEKTLNAEEALKYVEEKVKEGDVILEIELPDSLEEAKEKIIDAAAKHGAVVSVEELE
As to B30, the “median log2 fold change” value amounted to 0.16.

B31: GBRAPL2_54_7371 (protein)
chain: ETTVEIEATFLAEGTPEELARVRAVALEELEELKKELKEKFGAESEISAEEEDGVLSVTVTITTKKENLDEVLDLLEATRDRIAARTGLPVALVIGIKEL
B31: the “median log2 fold change” value is -0.0591.

B32: GBRAPL2_53_7366 (protein)
chain: MTEVEIEHPDKEKMLKAAKKVFELVKERNLKVTVIYVDENANVTRVTANAEEALKIAEEWIEKGDVILEVILPDSEEELKEKIIDIAAENGAVVSVEELE
With B32, the “median log2 fold change” value was -0.0323.

The values above are taken from the supplement of paper PMC12632987.
